# JMJD2A Tudor: inhibitors of human JMJD2A Tudor domain | AlphaScreen JMJD2A-Tudor / H3K4me3 peptide binding | Potency, µM (doses to about 114 µM), for the others: at the highest dose activity change, negative = inhibition, hits mostly inhibitors | 390,000 compounds, 4.4% hits; also: % is scaled to controls: 0 for no effect and ±100 for the full control effect; nearly all actives have a fitted effect of over 50% in size
# G9a block: G9a (human) methyltransferase inhibition; G9a H3K9 monomethylation, AlphaScreen, 2 h; Potency, µM (doses to about 102 µM), for the others: at the top dose activity, negative = inhibition, usual class: inhibitors; 350,000 compounds, 8.8% hits; AID 504332; also: % is scaled to controls: 0 for no effect and ±100 for the full control effect; nearly all actives have a fitted effect of over 75% in size
# Target sequence (Q96KQ7 913-1193 limits assumed): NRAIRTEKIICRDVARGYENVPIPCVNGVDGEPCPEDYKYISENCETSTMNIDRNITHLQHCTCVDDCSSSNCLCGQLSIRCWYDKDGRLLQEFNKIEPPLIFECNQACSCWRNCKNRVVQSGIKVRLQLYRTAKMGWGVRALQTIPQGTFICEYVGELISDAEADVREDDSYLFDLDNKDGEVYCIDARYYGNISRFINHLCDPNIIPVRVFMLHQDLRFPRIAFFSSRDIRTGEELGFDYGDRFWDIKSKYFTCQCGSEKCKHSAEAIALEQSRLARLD
#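 Compounds were preincubated with 20 nM G9a for 15 min, after which biotinylated H3K9 peptide (500 nM) and SAM (20 uM) started a 2 h room-temperature reaction. Monomethylated product was quantified by antibody-based AlphaScreen chemiluminescence.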
# BAZ2B block: inhibitors of human BAZ2B bromodomain | Q9UIF8 | AlphaScreen BAZ2B-H3K14Ac peptide displacement | Potency, µM (top dose mostly 114 µM), inactives show at the highest dose activity change, negative = inhibition, actives largely listed as inhibitors | 360,000 compounds, 4.4% hits; also: % is scaled to controls: 0 for no effect and ±100 for the full control effect; nearly all actives have a fitted effect of over 60% in size
#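 AlphaScreen luminescence quantifies BAZ2B engagement of H3K14Ac peptide; the protein and biotinylated peptide are both at 50 nM final, buffer PBS pH 7.4 with 0.01% Tween-20, all steps at room temperature.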
# HP1b binding inh: inhibitors of HP1-beta chromodomain binding to methylated histone tails; Potency, µM (doses to about 114 µM), without a hit: top-dose activity change, negative = inhibition, most hits filed as inhibitors; AlphaScreen HP1-beta / biotin-H3K9me3 peptide binding; 390,000 compounds, 0.56% hits; P83916; also: nearly all actives have a fitted effect of over 70% in size
# Target sequence (P83916 whole entry, looked up): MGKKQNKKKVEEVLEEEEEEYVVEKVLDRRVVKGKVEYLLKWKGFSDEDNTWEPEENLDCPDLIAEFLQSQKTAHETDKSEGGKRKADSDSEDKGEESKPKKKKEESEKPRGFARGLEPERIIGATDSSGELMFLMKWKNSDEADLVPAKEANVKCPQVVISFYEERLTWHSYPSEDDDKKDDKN
#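 HP1-beta protein (50 nM final) preincubated 30 min at room temperature with biotinylated H3(1-18)K9me3 peptide (50 nM) in PBS pH 7.4, 0.01% Tween-20, then compound added for 30 min. AlphaScreen streptavidin donor/nickel chelate acceptor beads (10 ug/mL final), 30 min dark, luminescence read.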
# TDP1 inh: TDP1 (human) enzyme inhibition; Q9NUW8; recombinant TDP1, AlphaScreen DNA substrate cleavage; Potency, µM (titrated, usually from 130 µM), for inactives: top-dose activity change, negative = inhibition, usual class: inhibitors; 350,000 compounds, 0.28% hits; AID 485290; also: % is scaled to controls: 0 for no effect and ±100 for the full control effect; nearly all actives have a fitted effect of over 40% in size
#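 Signal: AlphaScreen proximity between streptavidin donor and anti-FITC acceptor beads on intact substrate. Reaction: Tdp1 1 nM, substrate 15 nM final, 5 min RT after 15 min compound preincubation.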
# Sfp PPTase inh: Sfp phosphopantetheinyl transferase inhibition; AID 1490; Biochemical Sfp PPTase activity, qHTS; 310,000 compounds, 3.5% hits; Potency, µM, for inactives: largest response in the series, negative = inhibition, actives largely listed as inhibitors;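 also: the enzyme is Sfp with the accession as filed and its product quenches rhodamine fluorescence; 0% = enzyme reaction without inhibitor and -100% = no enzyme wells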
#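 After 15 min at room temperature with compound, 15 nM Sfp received 5 uM rhodamine-CoA plus 12.5 uM BHQ-2-ybbR (50 mM Hepes pH 7.6, 10 mM MgCl2). Rate came from the fluorescence difference over 30 min, ex 525/em 598 nm.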
# An asterisk follows results filed as active; ? = inconclusive; . = no result given; [ ] = remark or other dose. In the library only some 12% were active in any assay of this set; here they are far more common. Calls follow the shape of the dose curve; as a rule, active = well fitted curve in the direction sought with a large enough effect; inconclusive = small, poorly fitted or top-dose-only effect, or another doubt; inactive = no such curve, though single readings can be large; an effect the other way counts as inactive or inconclusive. Potency is read from the fitted curve at half-maximal effect.
SMILES,JMJD2A Tudor,G9a block,BAZ2B block,HP1b binding inh,TDP1 inh,Sfp PPTase inh
CC(NC(=O)c1ccccc1NC(=O)CN1CCc2ccccc2C1)c1ccccc1 (stereo not given),-16%,17%,3%,1%,0%,-12%
Cc1ccc(Nc2c(-c3ccc(C)cc3)nc3ccc(C)cn23)cc1,-21%,0%[59 µM],1%,47%,0%,.
COc1ccc(-c2csc3ncnc(N4CCN(c5ccccc5)CC4)c23)cc1,?,71µM*,?,-7%,3%,16%
CC(C)CN(CC(C)C)CC(O)Cn1cc(/C=C/C(=O)c2ccccc2)c2ccccc21 (stereo not given),-11%,-4%[59 µM],89µM*,43%,3%,.
O=C1CC(c2ccco2)CC(O)=C1C=Nc1cc(Cl)ccc1Cl (stereo not given),?,7.1µM*,50µM*,-6%,-11%,50µM*
CCOc1ccc2nc(N(CCCN(C)C)C(=O)c3ccc(S(=O)(=O)N4CCCC4)cc3)sc2c1,-8%,?,?,8%,8%,-15%
Cc1ccc(NC(=O)[C@@H]2CCCN2C(=O)[C@@H]2Cc3ccccc3CN2)c(C)c1,-10%,50µM*,-17%,37%,2%,13%
Cn1c(=O)[nH]c(=O)c2[nH]c(N(Cc3ccccc3)Cc3ccccc3)nc21,?,50µM*,?,-20%,3%,89µM*
CCOC(=O)c1[nH]cnc1C(=O)O,2µM*,-93%[12.7 µM],20µM*,-9%,6%,-6%
COc1cccc(C(=O)NCC(=O)NCc2cc(=O)n(C)c(=O)n2C)c1OC,-10%,?,-37%,33%,.,18%
CCOC(=O)c1c(CN(C)C)n(C)c2c(O)c(N=NC(N)=O)c3ccc(Br)cc3c12,35µM*,-12%,-2%,18%,.,7%
CN1CCN(NC(=O)c2cc(-c3cccc(Cl)c3)nc3ccccc23)CC1,-18%,?,-18%,7%,-1%,-9%
Cc1noc(C)c1-c1nc(NC2CC2)c2ccccc2n1,.,-2%[0.501 µM],.,.,.,22%
Cc1cc2cc(CNC(=S)Nc3ccc(OC(F)(F)F)cc3)ccc2n1C,?,8%,0%,-6%,5%,27%
COc1cccc(CN2C(=O)c3ccccc3Sc3ccc(C(=O)NCCc4ccc(C)cc4)cc32)c1,-9%,-24%[59 µM],.,36%,-2%,.
CCc1noc(C)c1C(=O)Nc1nc(-c2ccc(OC)cc2OC)cs1,-19%,-47%,-3%,21%,.,.
COC(=O)C1=C(C)N(CC2CC2)C(=O)N[C@H]1CCc1ccccc1,.,.,.,.,7%,-16%
O=C(O)/C(=C/c1ccco1)c1ccccc1,.,?,-11%,.,-11%,22µM*
O=C(CSc1nnc(C2CCCCC2)o1)Nc1ccccc1Cl,16%,2%,10%,34%,6%,0%
COc1cc(CSc2ncn[nH]2)c(OC)cc1CSc1ncn[nH]1,-7%,33%[59 µM],1%,25%,2%,3%
Cc1c(NC(=S)N/C(=N/S(=O)(=O)c2ccccc2)c2ccccc2)c(=O)n(-c2ccccc2)n1C,-18%,?,-3%,1%,3%,-10%
CN(C(=O)CSc1nnc(Cc2ccccc2F)n1N)C1CCCCC1,-14%,.,.,12%,1%,.
CN1CCN(c2ccc(S(=O)(=O)N3CCCCC3)cc2NC(=O)Cc2ccc(Cl)cc2)CC1,-28%,?,-2%,-2%,1%,2%
Cc1cc(C)c2c(=O)n(CC(=O)Nc3cccc(F)c3)sc2n1,1.1µM*,0.32µM*,50µM*,?,.,3.2µM*
O=C(c1ccc(CSc2nc3ccncc3n2Cc2ccccc2F)cc1)N1CCCCC1,-15%,-27%[59 µM],-9%,36%,3%,.
SMILES,JMJD2A Tudor,G9a block,BAZ2B block,HP1b binding inh,TDP1 inh,Sfp PPTase inh
N=c1nc(-c2ccccc2)n(-c2ccccc2)s1,5.6µM*,.,.,?,.,.
Cc1sc2nc(CSC(C)C(=O)N(C)CC(=O)Nc3ccccc3C(F)(F)F)[nH]c(=O)c2c1C (stereo not given),-21%,?,3%,10%,4%[0.505 µM],.
Cc1c(NC(=S)N/N=C\c2ccccc2O)c(=O)n(-c2ccccc2)n1C,40µM*,10%[59 µM],3.2µM*,38%,7%,13%
Cn1c(N)c(C(=O)COC(=O)c2cc(-c3ccco3)nc3ccccc23)c(=O)n(Cc2ccccc2)c1=O,.,7.9µM*,?,.,0%,45µM*
O=C(CN1C(=O)COc2ccc(S(=O)(=O)N3CCCC3)cc21)N1CCN(c2ccc(Cl)cc2)CC1,-22%,26%[59 µM],15%,52%,9%,.
COCCSc1ccccc1C(=O)NCCCn1ccnc1,?,?,-2%,-8%,11%,45µM*
CC1(C)CC(=O)C2=C(C1)N1C(=C(C#N)C2c2ccc(Cl)cc2)N=C(N)c2ccccc21 (stereo not given),?,?,50µM*,13%,8%,5%
CC(=O)N1CCN(CCN=CC2=C(O)CC(c3cccs3)CC2=O)CC1 (stereo not given),-1%,50µM*,9%,40%,-2%,-1%
CCc1ccc(/C=C2\SC(=S)N(CCCC(=O)Nc3ccccn3)C2=O)cc1,?,2%[0.501 µM],10µM*,?,3%,1%
CN1CCN(C(=S)Nc2ccc([N+](=O)[O-])cc2)CC1,-20%,-11%[0.0925 µM],?,19%,5%,89µM*
O=C(CN1C(=O)NC(Cc2c[nH]c3ccccc23)C1=O)Nc1cccc(S(=O)(=O)N2CCCC2)c1 (stereo not given),?,-37%,-32%,2%,-3%,3%
O=C(O)c1cc(S(=O)(=O)NCCOc2ccccc2)ccc1Cl,2%,.,.,33%,-4%,.
COc1ccc(C2Nc3ccccc3C(=O)N2Cc2ccccc2)cc1COc1ccc(Cl)cc1 (stereo not given),-3%,.,.,.,-1%,.
Cc1onc(-c2ccccc2Cl)c1C(=O)Nc1nn[nH]n1,56µM*,-7%[59 µM],79µM*,19%,5%,-8%
OC(COc1ccc(Cl)cc1)CN1CCN(c2ccccn2)CC1 (stereo not given),-10%,.,.,14%,.,.
O=C(NCCCn1ccnc1)c1ccc2ccccc2c1,-8%,13%,-23%,32%,4%,10%
COC(=O)c1c(C)[nH]c(O)c1C=Nc1ccc(C(C)C)cc1,45µM*,?,35µM*,?,4%,3%
COc1ccc(F)cc1S(=O)(=O)n1cc(C)nc1-c1ccccc1,22µM*,9%[59 µM],-7%,1%,0%,7%
COc1ccc(C2CC(=O)c3c(C)nc(N4CCN(C=O)CC4)nc3C2)c(OC)c1 (stereo not given),-21%,-19%[59 µM],-36%,22%,6%,.

# Assay outcomes deposited in PubChem by National Center for Advancing Translational Sciences (NCATS).
